Inconclusive results are not listed. Values without a mark were called inactive. The source made the active and inactive calls. The call rests on the fitted dose curve; in most records, active means well fitted inhibition curve with a large enough effect; inconclusive means small, poorly fitted or top-dose-only effect; inactive means no such curve, though single readings can be large or run the other way.
The compounds below were run against Rap guanine nucleotide exchange factor 4 (Homo sapiens) (UniProt Q8WZA2) (assay: Confirmatory qHTS for antagonist of cAMP-regulated guanine nucleotide exchange factor 4 (EPAC2) (AID 1645885; further: nearly all actives have a fitted effect of over 25% in size; further: potency means the concentration at half of the fitted maximal effect; on activity change, negative = inhibition: on the % scale 0 is the no-effect control and ±100 the full control effect)). Conditions: EPAC2 Rap1B-BODIPY-GDP exchange fluorescence, biochemical; series mostly up to 12.7 µM; activity change, negative = inhibition: at the top concentration.
Sequence of Rap guanine nucleotide exchange factor 4 (Homo sapiens) (Q8WZA2 whole entry, looked up): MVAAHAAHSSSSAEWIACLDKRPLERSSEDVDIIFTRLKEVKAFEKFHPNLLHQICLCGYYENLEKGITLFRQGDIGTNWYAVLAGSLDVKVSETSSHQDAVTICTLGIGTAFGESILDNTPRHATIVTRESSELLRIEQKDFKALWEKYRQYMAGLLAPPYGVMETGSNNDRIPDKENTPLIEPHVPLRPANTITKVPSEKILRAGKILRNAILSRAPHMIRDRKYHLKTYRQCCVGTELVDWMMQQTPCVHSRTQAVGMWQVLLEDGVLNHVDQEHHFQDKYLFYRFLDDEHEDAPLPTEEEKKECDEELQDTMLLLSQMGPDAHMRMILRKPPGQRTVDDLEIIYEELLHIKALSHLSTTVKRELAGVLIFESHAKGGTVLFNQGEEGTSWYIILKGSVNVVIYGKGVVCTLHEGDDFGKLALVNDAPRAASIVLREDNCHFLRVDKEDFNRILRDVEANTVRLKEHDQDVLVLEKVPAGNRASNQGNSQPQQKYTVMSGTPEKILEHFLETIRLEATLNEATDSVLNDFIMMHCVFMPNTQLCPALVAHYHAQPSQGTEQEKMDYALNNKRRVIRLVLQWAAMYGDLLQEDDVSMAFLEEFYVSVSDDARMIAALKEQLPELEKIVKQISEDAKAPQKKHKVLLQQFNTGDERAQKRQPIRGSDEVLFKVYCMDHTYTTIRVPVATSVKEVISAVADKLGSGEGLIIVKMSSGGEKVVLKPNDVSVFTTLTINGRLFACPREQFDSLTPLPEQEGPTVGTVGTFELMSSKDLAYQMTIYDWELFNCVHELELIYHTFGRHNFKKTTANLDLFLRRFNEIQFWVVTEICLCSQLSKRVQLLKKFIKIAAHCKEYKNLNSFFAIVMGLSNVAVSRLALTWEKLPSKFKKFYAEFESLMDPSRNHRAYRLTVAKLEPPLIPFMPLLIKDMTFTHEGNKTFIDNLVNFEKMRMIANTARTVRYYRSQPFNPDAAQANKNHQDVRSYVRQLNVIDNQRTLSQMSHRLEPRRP

SMILES | activity change, negative = inhibition | Potency | outcome
C=CCn1c(=NC(=O)c2sc3ccccc3c2Cl)sc2cc(S(N)(=O)=O)ccc21 | -7.36% [at 114 µM] | – | –
CC(C)N1CCc2c(sc(NC(=O)c3ccc(S(=O)(=O)N4CCc5ccccc54)cc3)c2C(N)=O)C1 | 352% [at 114 µM] | – | –
O=C(NCCc1c[nH]c2ccccc12)C(=O)Nc1cc2c3c(c1)CC(=O)N3CCC2 | -10.5% [at 114 µM] | – | –
O=[N+]([O-])c1ccc(NS(=O)(=O)c2ccc(Cl)c(Cl)c2)cc1 | 33.4% [at 114 µM] | – | –
COc1ccc(OC)c(N2C(=O)[C@@H]3C(c4ccccc4Cl)=NO[C@@H]3C2=O)c1 | – | 6.01 µM (active) | –
Clc1ccc(Cn2c(/C=C/c3ccco3)nc3ccccc32)cc1 | – | – | inactive
COc1ccc(OC)c(CCNC(=O)c2ccc(CS(=O)(=O)c3ccc(Br)cc3)o2)c1 | -21.6% [at 114 µM] | – | –
Cc1ccc(N(Cc2cccs2)C(=O)c2ccco2)cc1 | 38.2% | – | –
CCc1ccc(NS(=O)(=O)c2cc3c4c(c2)CCN4C(=O)CC3)cc1 | -26.8% [at 114 µM] | – | –
NS(=O)(=O)c1ccc(NC(=O)c2cccc(N3C(=O)c4ccccc4C3=O)c2)cc1 | -9.49% | – | –
O=C1C=C(NCc2ccccc2)c2ccccc2C1=O | – | 15.1 µM (active) | –
CC(Oc1ccc(Cl)cc1)C(=O)Nc1sccc1C(N)=O (stereo not given) | -5.91% | – | –
O=S(=O)(NCCC1=CCCCC1)c1ccc(OC(F)(F)F)cc1 | -5.28% | – | –
COc1ccc(-c2nc3ccccc3n2CCC(C)C)cc1OC | 141% [at 114 µM] | – | –
O=C(O)c1ccccc1NS(=O)(=O)c1ccc(NN=Cc2ccccc2F)c([N+](=O)[O-])c1 | 0.933% | – | –
C[C@H]1CN([C@@H](C)CO)C(=O)c2cccc(NC(=O)C3CC3)c2O[C@H]1CN(C)S(=O)(=O)c1ccccc1 | -22.8% [at 114 µM] | – | –
C=CCc1ccccc1OCCSc1nc(-c2ccccc2F)nc2cc(=O)[nH]n12 | 0.617% | – | –
CCC(C)n1c(SCC(=O)Nc2ccc3[nH]c(=O)[nH]c3c2)nc2ccccc2c1=O (stereo not given) | -5.59% | – | –
C#Cc1ccc([C@@H]2C=C(C(=O)NCc3ccccc3)O[C@H](OCc3ccc(CO)cc3)C2)cc1 | -27.9% [at 114 µM] | – | –
Cc1ccc(-c2nnc(Nc3ccc(OCC(N)=O)cc3)c3ccccc23)cc1S(N)(=O)=O | – | – | inactive

SMILES | activity change, negative = inhibition | Potency | outcome
CCc1ccc(OCC2c3cc(OC)c(OC)cc3CCN2C(C)=O)cc1 (stereo not given) | – | 42.6 µM (active) | –
CC(=O)c1sc2nc(CSc3nnnn3-c3ccccc3)[nH]c(=O)c2c1C | -3.21% | – | –
O=c1c2ccccc2c(C=Nc2ccc(O)cc2)c(O)n1Cc1ccccc1 | -9.33% | – | –
COc1ccccc1C1CC(=O)Oc2cc(C)c(Cl)cc21 (stereo not given) | – | 9.53 µM (active) | –
NS(=O)(=O)c1ccc(N/N=C/c2ccccc2C(=O)O)c([N+](=O)[O-])c1 | -10.4% [at 114 µM] | – | –
Cc1ccc(/C=C/C(=O)Nc2nnc(SCc3ccc(C#N)cc3)s2)o1 | -15.3% [at 114 µM] | – | –
CCOC(=O)C1=C(N)Oc2cc(O)ccc2C1c1ccccc1 (stereo not given) | -12.7% | – | –
CC(=O)c1c(C)[nH]c(C(=O)OCC(=O)c2ccc3c(c2)NC(=O)CO3)c1C | 103% [at 114 µM] | – | –
Cc1ccc(C)c(Nc2cc(C)nc(-c3ccccc3O)n2)c1 | -16.9% | – | –
CC(=O)Nc1ccc(S(=O)(=O)Nc2nc3ccccc3nc2-n2ccc(=NC(=O)c3ccccc3)cc2)cc1 | -10.4% | – | –
O=C(N/N=C/c1ccccc1O)c1cccc(C(F)(F)F)c1 | -0.227% | – | –
COC(=O)c1c(SC)nc2ccccc2c1OCc1ccc(C)cc1 | 1.49% | – | –
Cc1ccc(C)c(-c2ccc(=O)n(Cc3ccc(F)cc3Cl)n2)c1 | 6.91% | – | –
CCC(Oc1ccccc1)C(=O)Nc1ccccc1N1CCCC1 (stereo not given) | 25.4% [at 114 µM] | – | –
COc1ccc(OC)c(C(=O)/C=C/c2ccccc2C(F)(F)F)c1 | 52.2% [at 114 µM] | – | –
O=C(NCC(c1ccco1)N1CCCCC1)c1cccc(NS(=O)(=O)c2ccc(Br)cc2)c1 (stereo not given) | -19.8% | – | –
O=C(O)CCc1ccc(-c2ccc(Br)cc2)n1-c1ccc(O)cc1 | – | 42.6 µM (active) | –
Cc1ccc(CN(C(=O)COc2cc(C)c(Cl)c(C)c2)c2ccccn2)o1 | -11.5% | – | –
CCc1noc(C)c1C(=O)N1CCCSC1=Nc1ccccc1Cl | -29.4% | – | –
COc1ccc(Nc2nnc(-c3ccc(O)cc3)c3ccccc23)cc1 | 1.09% | – | –

The compounds below were run against Rap guanine nucleotide exchange factor 3 (Homo sapiens) (UniProt O95398) (assay: Counterscreen qHTS for antagonist of cAMP-regulated guanine nucleotide exchange factor 3 (EPAC1) (AID 1645888;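 further: fluorescence loss as bound BODIPY-GDP is released from Rap1B; % of control where 0% means no effect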)). Conditions: Rap1B-BODIPY-GDP nucleotide exchange, fluorescence; series mostly up to 154 µM; activity change, negative = inhibition: at the top concentration.
Sequence of Rap guanine nucleotide exchange factor 3 (Homo sapiens) (O95398 whole entry, looked up): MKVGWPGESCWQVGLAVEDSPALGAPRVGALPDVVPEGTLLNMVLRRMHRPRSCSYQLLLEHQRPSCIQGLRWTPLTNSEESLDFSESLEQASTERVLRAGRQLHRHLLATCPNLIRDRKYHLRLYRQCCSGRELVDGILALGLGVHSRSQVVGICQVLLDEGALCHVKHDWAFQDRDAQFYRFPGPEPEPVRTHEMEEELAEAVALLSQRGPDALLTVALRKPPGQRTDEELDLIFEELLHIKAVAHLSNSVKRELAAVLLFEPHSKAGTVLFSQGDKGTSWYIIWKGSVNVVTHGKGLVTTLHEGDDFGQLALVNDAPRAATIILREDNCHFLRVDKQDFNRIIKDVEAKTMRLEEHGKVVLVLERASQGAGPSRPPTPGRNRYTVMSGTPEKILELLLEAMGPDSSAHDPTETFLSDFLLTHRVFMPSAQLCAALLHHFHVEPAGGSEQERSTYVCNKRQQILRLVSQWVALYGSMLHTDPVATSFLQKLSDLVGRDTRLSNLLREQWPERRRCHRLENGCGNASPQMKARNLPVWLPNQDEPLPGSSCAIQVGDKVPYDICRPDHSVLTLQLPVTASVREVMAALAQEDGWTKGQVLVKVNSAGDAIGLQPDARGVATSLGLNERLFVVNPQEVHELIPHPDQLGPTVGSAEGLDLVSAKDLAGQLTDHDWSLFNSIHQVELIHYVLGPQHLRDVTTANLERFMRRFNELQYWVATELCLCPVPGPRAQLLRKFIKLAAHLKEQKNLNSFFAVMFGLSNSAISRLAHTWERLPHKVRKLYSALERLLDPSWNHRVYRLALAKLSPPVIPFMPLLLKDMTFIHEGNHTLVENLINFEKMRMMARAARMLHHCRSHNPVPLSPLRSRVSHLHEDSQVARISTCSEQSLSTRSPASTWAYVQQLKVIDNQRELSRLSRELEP
Summary of the method: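 Measured: fluorescence of BODIPY-GDP bound to Rap1B, which falls as exchange proceeds. Conditions include 50 uM competing GDP, 5 and 30 min reads, and a later cAMP challenge for antagonist detection.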

SMILES | activity change, negative = inhibition
C=CCn1c(=NC(=O)c2sc3ccccc3c2Cl)sc2cc(S(N)(=O)=O)ccc21 | -4.53%
CC(C)N1CCc2c(sc(NC(=O)c3ccc(S(=O)(=O)N4CCc5ccccc54)cc3)c2C(N)=O)C1 | 16.8%
O=C(NCCc1c[nH]c2ccccc12)C(=O)Nc1cc2c3c(c1)CC(=O)N3CCC2 | 4.31%
O=[N+]([O-])c1ccc(NS(=O)(=O)c2ccc(Cl)c(Cl)c2)cc1 | 34.3%
COc1ccc(OC)c(N2C(=O)[C@@H]3C(c4ccccc4Cl)=NO[C@@H]3C2=O)c1 | 3.5%
Clc1ccc(Cn2c(/C=C/c3ccco3)nc3ccccc32)cc1 | 7.67%
COc1ccc(OC)c(CCNC(=O)c2ccc(CS(=O)(=O)c3ccc(Br)cc3)o2)c1 | -8.01%
Cc1ccc(N(Cc2cccs2)C(=O)c2ccco2)cc1 | -9.49%
CCc1ccc(NS(=O)(=O)c2cc3c4c(c2)CCN4C(=O)CC3)cc1 | -3.86%
NS(=O)(=O)c1ccc(NC(=O)c2cccc(N3C(=O)c4ccccc4C3=O)c2)cc1 | 2.18% [at 30.8 µM]
O=C1C=C(NCc2ccccc2)c2ccccc2C1=O | 11.7%
CC(Oc1ccc(Cl)cc1)C(=O)Nc1sccc1C(N)=O (stereo not given) | -14.6% [at 30.8 µM]
O=S(=O)(NCCC1=CCCCC1)c1ccc(OC(F)(F)F)cc1 | -5.33% [at 30.8 µM]
COc1ccc(-c2nc3ccccc3n2CCC(C)C)cc1OC | -9.5%
O=C(O)c1ccccc1NS(=O)(=O)c1ccc(NN=Cc2ccccc2F)c([N+](=O)[O-])c1 | -10.7% [at 30.8 µM]
C[C@H]1CN([C@@H](C)CO)C(=O)c2cccc(NC(=O)C3CC3)c2O[C@H]1CN(C)S(=O)(=O)c1ccccc1 | -10%
C=CCc1ccccc1OCCSc1nc(-c2ccccc2F)nc2cc(=O)[nH]n12 | 11.2%
CCC(C)n1c(SCC(=O)Nc2ccc3[nH]c(=O)[nH]c3c2)nc2ccccc2c1=O (stereo not given) | -15% [at 30.8 µM]
C#Cc1ccc([C@@H]2C=C(C(=O)NCc3ccccc3)O[C@H](OCc3ccc(CO)cc3)C2)cc1 | 3.16%
Cc1ccc(-c2nnc(Nc3ccc(OCC(N)=O)cc3)c3ccccc23)cc1S(N)(=O)=O | 56.6%

SMILES | activity change, negative = inhibition
CCc1ccc(OCC2c3cc(OC)c(OC)cc3CCN2C(C)=O)cc1 (stereo not given) | -7.33%
CC(=O)c1sc2nc(CSc3nnnn3-c3ccccc3)[nH]c(=O)c2c1C | -6.43% [at 30.8 µM]
O=c1c2ccccc2c(C=Nc2ccc(O)cc2)c(O)n1Cc1ccccc1 | -7.68% [at 30.8 µM]
COc1ccccc1C1CC(=O)Oc2cc(C)c(Cl)cc21 (stereo not given) | 1.41%
NS(=O)(=O)c1ccc(N/N=C/c2ccccc2C(=O)O)c([N+](=O)[O-])c1 | -11.6%
Cc1ccc(/C=C/C(=O)Nc2nnc(SCc3ccc(C#N)cc3)s2)o1 | 0.286%
CCOC(=O)C1=C(N)Oc2cc(O)ccc2C1c1ccccc1 (stereo not given) | -7.53% [at 30.8 µM]
CC(=O)c1c(C)[nH]c(C(=O)OCC(=O)c2ccc3c(c2)NC(=O)CO3)c1C | -6.51%
Cc1ccc(C)c(Nc2cc(C)nc(-c3ccccc3O)n2)c1 | -8.51% [at 30.8 µM]
CC(=O)Nc1ccc(S(=O)(=O)Nc2nc3ccccc3nc2-n2ccc(=NC(=O)c3ccccc3)cc2)cc1 | -23.7% [at 30.8 µM]
O=C(N/N=C/c1ccccc1O)c1cccc(C(F)(F)F)c1 | -7.23% [at 30.8 µM]
COC(=O)c1c(SC)nc2ccccc2c1OCc1ccc(C)cc1 | 7.16%
Cc1ccc(C)c(-c2ccc(=O)n(Cc3ccc(F)cc3Cl)n2)c1 | -7.63%
CCC(Oc1ccccc1)C(=O)Nc1ccccc1N1CCCC1 (stereo not given) | 7.39%
COc1ccc(OC)c(C(=O)/C=C/c2ccccc2C(F)(F)F)c1 | -5.4%
O=C(NCC(c1ccco1)N1CCCCC1)c1cccc(NS(=O)(=O)c2ccc(Br)cc2)c1 (stereo not given) | -11.8% [at 30.8 µM]
O=C(O)CCc1ccc(-c2ccc(Br)cc2)n1-c1ccc(O)cc1 | 3.16%
Cc1ccc(CN(C(=O)COc2cc(C)c(Cl)c(C)c2)c2ccccn2)o1 | 23.6%
CCc1noc(C)c1C(=O)N1CCCSC1=Nc1ccccc1Cl | -10.8% [at 30.8 µM]
COc1ccc(Nc2nnc(-c3ccc(O)cc3)c3ccccc23)cc1 | -17.5% [at 30.8 µM]

From PubChem BioAssay (NCATS)
